Our source for the composite z-score values is PubChem BioAssay.

Test system in the first test: not listed separately
As to the kind of experiment: compounds binding Alexa647 anti-His antibody – biochemical, small-molecule microarray, 635 nm fluorescence, artefact control for SMM control protein annotation, primary screen (AID 1128).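 Further: score merges feature fluorescence with signal-to-noise for each printed compound spot.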 The conditions noted are these: higher = more signal.
The compound `[N-]=[N+]=NCc1ccccc1[C@@H]1OC(c2ccc(OCCCO)cc2)=N[C@]1(Cc1ccccc1N=[N+]=[N-])C(=O)NCC(O)CO` (stereo not given in full) yielded a composite z-score of 2.76.

For the compound `CCCNC(=O)[C@@]1(c2ccc([N+](=O)[O-])cc2)CC(=O)N(C(C)C)[C@@H]1c1ccc(CO)cc1`, the composite z-score amounted to 0.736.

`CC(C)N1C(=O)C[C@@](C(=O)NCCN2CCOCC2)(c2ccc([N+](=O)[O-])cc2)[C@H]1c1ccc(CO)cc1` registered a composite z-score of 2.67.

In turn, `CCCC[C@H]1OB(O)C[C@H]2C1=C(COc1ccccc1)C[C@H]1C(=O)C=CC(=O)[C@H]12` yielded a composite z-score of 0.219.

Turning to `CC(C)[Si](C#CCCc1ccccc1)(O[C@H](c1ccccc1)c1cn(Cc2ccccc2)nn1)C(C)C`, the composite z-score was determined as 0.269.

For another test, the system named is Human papillomavirus type 1a E7 protein (residues 1-88). Nature of the test: HPV1a E7 small-molecule binders, primary screen, biochemical, small-molecule microarray, residues 1-88, 635 nm (AID 1129). The note with it: small-molecule microarray binding, fluorescence 635 nm; higher = more signal.
The compound `C[C@@H]1ON(c2ccccc2)[C@H](c2ccccc2)[C@H]1C(=O)O` showed a composite z-score of 0.212.

Take `C[C@]1(C(=O)O)c2ccccc2C(=O)N(Cc2cc(F)cc(C(F)(F)F)c2)[C@H]1c1ccc(CO)cc1`: the composite z-score came to 0.349.

Take `COCCOC(=O)N1C(=O)[C@@]2(c3cc(C#CCCO)ccc31)[C@H](c1ccccc1OCCO)N1[C@H](c3ccccc3)[C@H](c3ccccc3)OC(=O)[C@H]1[C@@H]2C(N)=O`: the composite z-score is 1.24.

Consider `O=C1[C@H]2C=C(I)[C@H](C[C@@H]2OCCCCCCO)[C@@]12CO2`, for which the composite z-score was -0.334.

Compound `C=CCOC(=O)[C@@H]1[C@H]2C(=O)O[C@H](c3ccccc3)[C@H](c3ccccc3)N2[C@H](c2ccc(OCCOC(=O)[C@H]3C[C@H]4C(=O)N[C@@H](CCCCN(C)C)C(=O)N4[C@H]3c3ccc(O)cc3)cc2)[C@@]12C(=O)Nc1ccc(I)cc12` yielded a composite z-score of 1.17.

In turn, `O=C(NCc1ccccc1)[C@@H]1c2ccccc2C(=O)N(Cc2cc(C(F)(F)F)cc(C(F)(F)F)c2)[C@H]1c1ccc(CO)cc1` showed a composite z-score of 1.14.

For the compound `CCCC[C@H]1C[C@@H]1[C@@H]1N(C(C)=O)[C@H](c2cccc(OC)c2)CC12CC2`, the composite z-score came to 0.173.

The compound `CCOC(=O)C1=CCC(c2cc3ccccc3[nH]2)N(CCN2CC(C(=O)OCC)=CCC2c2cc3ccccc3[nH]2)C1` (stereo not given) registered a composite z-score of 1.22.

As to `C=C(CCCC)/C(=C/C[C@H](OC(C)=O)c1cccc(OCCO)c1)c1cnc2ccccc2c1`, the composite z-score was -0.263.

For the compound `CCCN1C(=O)[C@@]2(c3ccc([N+](=O)[O-])cc3)CC(=O)N(CC34CC5CC(CC(C5)C3)C4)[C@@H]2c2ccc(CO)cc21`, the composite z-score is -1.01.

Compound `COc1ccc(C(O)C2C=CC3C(=O)N(c4ccccc4)C(=O)C3N2Nc2ccc(C#N)cc2)cc1OCc1ccccc1` (stereo not given) gave a composite z-score of 1.21.

The compound `CC(C)NC(=O)[C@@]1(c2ccc([N+](=O)[O-])cc2)CC(=O)N(CC23CC4CC(CC(C4)C2)C3)[C@@H]1c1ccc(CO)cc1` had a composite z-score of 1.18.

Turning to `CC1=C([C@H](O)CCc2ccccc2)[C@H](CO)n2c(=O)n(-c3ccccc3)c(=O)n2C1`, the composite z-score was -0.37.

For `O=C(NC1CC1)[C@@H]1c2ccccc2C(=O)N(Cc2cc(C(F)(F)F)cc(C(F)(F)F)c2)[C@H]1c1ccc(CO)cc1`, the composite z-score was 0.228.

On to `COC(=O)[C@@]1(Cc2ccccc2)N=C(c2ccc(OCCCO)cc2)O[C@H]1c1ccccc1CN=[N+]=[N-]`, for which the composite z-score amounted to 0.997.

In the case of `O=C1c2ccccc2[C@@]2(Cc3ccccc3N(Cc3ccccc3)C2=O)[C@H](c2ccc(CO)cc2)N1Cc1ccccc1Cl`, the composite z-score is -1.14.

Turning to `CC(C)C[C@H]1NC(=O)C([C@@H](C)OCc2ccccc2)NC(=O)[C@@]23C(=O)N[C@@H](Cc4ccccc4)C2[C@H](C)[C@@]2(C)O[C@H]2C3/C=C/C/C=C\CNC1=O` (stereo not given in full), the composite z-score was 1.

With `CC(C)=CCCC(C)=CC(O)C1C=CC2C(=O)NC(=O)C2N1Nc1ccc(Cl)cc1Cl` (stereo not given), the composite z-score was 1.19.

The compound `CCCCC(=C=CC[C@H](O)c1ccc(CO)o1)CCO` came in with a composite z-score of 0.661.

`CCOC(=O)C1=CC[C@@H](c2ccccc2)N(S(=O)(=O)c2ccc(C)cc2)[C@H]1c1ccccc1I`: the composite z-score worked out at 1.21.

`[N-]=[N+]=Nc1ccccc1[C@@H]1OC(c2ccc(OCCCO)cc2)=N[C@]1(CCS(=O)(=O)c1ccccc1)C(=O)NCC(O)CO` (stereo not given in full): the composite z-score stood at 0.794.

Compound `N#Cc1ccc(NN2C(C(O)C3CC=CCC3)C=CC3C(=O)N(c4ccccc4)C(=O)C32)cc1` (stereo not given) returned a composite z-score of 1.28.

On to `CC(C)C[C@@H]1NC(=O)[C@@]23C(=O)N[C@@H](Cc4ccccc4)C2[C@H](C)[C@@]2(C)O[C@H]2C3/C=C/C/C=C\CNC(=O)CNC1=O` (stereo not given in full), for which the composite z-score was 0.088.

Regarding `COc1ccc([Si](C)(C)[C@H]2[C@H](CC(=O)N3CCC[C@H]3CO)O[C@@]3(C(=O)N(Cc4ccc(N5CCCCC5=O)cc4)c4ccccc43)[C@@H]2C)cc1`, the composite z-score was determined as 1.17.

With `C=CCC(OC(C)=O)[C@@H]1[C@@H](N(Cc2cccc3ccccc23)C(=O)Cc2ccc(OC)cc2)c2cc(OCCCO)ccc2N1C(=O)c1ccc2ccccc2c1` (stereo not given in full), the composite z-score is -0.322.

`NC(=O)NCC#Cc1ccc2c(c1)[C@]1(C(=O)N2)[C@H](c2ccc(OCCO)cc2)N2[C@H](c3ccccc3)[C@H](c3ccccc3)OC(=O)[C@H]2[C@@H]1C(=O)O` yielded a composite z-score of -1.59.

Compound `O=C1O[C@H](c2ccccc2)[C@H](c2ccccc2)N2[C@H]1[C@@H](C(=O)N1CCN(c3ncccn3)CC1)[C@]1(C(=O)Nc3ccc(C#CCCO)cc31)[C@H]2c1ccc(O)cc1` returned a composite z-score of 0.762.

Turning to `C=C(CCCC)/C(=C/C[C@H](OC(=O)c1ccncc1)c1cccc(OCCO)c1)c1cnc2ccccc2c1`, the composite z-score was 1.1.

Turning to `O=C(N1CCOCC1)[C@@]1(Cc2ccccc2)COC(c2ccc(OCCCO)cc2)=N1`, the composite z-score worked out at 1.23.

On to `C=CCC(OC(C)=O)[C@@H]1[C@@H](N(Cc2ccc(-c3cccc(C(F)(F)F)c3)o2)C(=O)c2ccc(-c3ccccc3)cc2)c2cc(OCCCO)ccc2N1C(=O)c1ccc2ccccc2c1` (stereo not given in full), for which the composite z-score was -0.06.

As for `[N-]=[N+]=NCc1ccccc1[C@@H]1OC(c2ccc(OCCCO)cc2)=N[C@]1(Cc1ccccc1N=[N+]=[N-])C(=O)NCC(O)CO` (stereo not given in full), the composite z-score is 1.2.

`CCCNC(=O)[C@@]1(c2ccc([N+](=O)[O-])cc2)CC(=O)N(C(C)C)[C@@H]1c1ccc(CO)cc1` yielded a composite z-score of 0.143.

Regarding `CC(C)N1C(=O)C[C@@](C(=O)NCCN2CCOCC2)(c2ccc([N+](=O)[O-])cc2)[C@H]1c1ccc(CO)cc1`, the composite z-score is -0.886.

`CCCC[C@H]1OB(O)C[C@H]2C1=C(COc1ccccc1)C[C@H]1C(=O)C=CC(=O)[C@H]12` registered a composite z-score of 0.398.

As to `CC(C)[Si](C#CCCc1ccccc1)(O[C@H](c1ccccc1)c1cn(Cc2ccccc2)nn1)C(C)C`, the composite z-score was found to be 1.09.
